The text below walks through data of PubChem BioAssay.

The nature of assay [1]: StAR promoter reporter inhibitors, counter-screen for LRH-1 inverse agonist project, cell-based, luminescence, high throughput (AID 651611; in the data active means inhibition above about 28%). As to conditions: StAR promoter luciferase reporter counterscreen, at 3.6 µM, hits give high values.
For assay [2], the target named is Nuclear receptor subfamily 5 group A member 2 (Homo sapiens) (UniProt O00482). In words: LRH-1 (NR5A2) inverse agonists, retest, confirmation, cell-based, luminescence (AID 651613; in the data active means inhibition above about 42%;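 further: HEK293T cells co-transfected with LRH-1 and StAR promoter luciferase reporter; 0% = vehicle wells and 100% = parental cells lacking receptor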). As to conditions: cell-based LRH-1 luciferase reporter, inverse agonism; at 3.6 µM; hits give high values.
In assay [3] the target is Steroidogenic factor 1 (Homo sapiens) (UniProt Q13285). The assay is described as follows: SF1 (NR5A1) inverse agonists, counter-screen for LRH-1 inverse agonist project, cell-based, luminescence, high throughput (AID 651614; in the data active means inhibition above about 44%;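 further: cells cotransfected with StAR promoter reporter and SF1 expression vector; 0% = vehicle on cells with receptor and 100% = vehicle on cells lacking receptor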). The conditions noted are these: cell-based SF1 luciferase reporter, at 3.6 µM, hits give high values.
Assay [4] in a line: VP16 transactivation reporter inhibitors, counter-screen for LRH-1 inverse agonist project, cell-based, luminescence, high throughput (AID 651615). As to conditions: Gal4-VP16 luciferase reporter cells, at 3.6 µM, hits give high values.
The test system of assay [5] is transactivating tegument protein VP16 (Human herpesvirus 1). In words: VP16 transactivation reporter inhibitors, counter-screen for SRC2 inhibitor project, cell-based, luminescence, single concentration (AID 652007; in the data active means inhibition above about 36%). The conditions noted are these: cell-based VP16 transactivation luciferase reporter, at 8.9 µM, hits give high values.
Assay [6] deals with Nuclear receptor coactivator 2 (Homo sapiens) (UniProt Q15596). In words: SRC2 coactivator transcriptional activity inhibitors, confirmation, cell-based, luminescence, HEK293, triplicate (AID 652008;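 active means mean inhibition above 46.5%, the solvent-only control mean plus 3 SD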;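 further: 0% = DMSO-treated cells and 100% = Gossypol at 36 µM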). As to conditions: HEK293 GAL4-SRC2 luciferase reporter, at 8.9 µM, hits give high values.

Unmarked numbers belong to inactive results. Calls of active or inactive are those of the source. Unless noted, no stated cut-off is given here; in the data, active means inhibition above about 33%; inactive means the rest.

Chain of Nuclear receptor coactivator 2 (Homo sapiens) (Q15596 whole entry, looked up, the tested form may be a part): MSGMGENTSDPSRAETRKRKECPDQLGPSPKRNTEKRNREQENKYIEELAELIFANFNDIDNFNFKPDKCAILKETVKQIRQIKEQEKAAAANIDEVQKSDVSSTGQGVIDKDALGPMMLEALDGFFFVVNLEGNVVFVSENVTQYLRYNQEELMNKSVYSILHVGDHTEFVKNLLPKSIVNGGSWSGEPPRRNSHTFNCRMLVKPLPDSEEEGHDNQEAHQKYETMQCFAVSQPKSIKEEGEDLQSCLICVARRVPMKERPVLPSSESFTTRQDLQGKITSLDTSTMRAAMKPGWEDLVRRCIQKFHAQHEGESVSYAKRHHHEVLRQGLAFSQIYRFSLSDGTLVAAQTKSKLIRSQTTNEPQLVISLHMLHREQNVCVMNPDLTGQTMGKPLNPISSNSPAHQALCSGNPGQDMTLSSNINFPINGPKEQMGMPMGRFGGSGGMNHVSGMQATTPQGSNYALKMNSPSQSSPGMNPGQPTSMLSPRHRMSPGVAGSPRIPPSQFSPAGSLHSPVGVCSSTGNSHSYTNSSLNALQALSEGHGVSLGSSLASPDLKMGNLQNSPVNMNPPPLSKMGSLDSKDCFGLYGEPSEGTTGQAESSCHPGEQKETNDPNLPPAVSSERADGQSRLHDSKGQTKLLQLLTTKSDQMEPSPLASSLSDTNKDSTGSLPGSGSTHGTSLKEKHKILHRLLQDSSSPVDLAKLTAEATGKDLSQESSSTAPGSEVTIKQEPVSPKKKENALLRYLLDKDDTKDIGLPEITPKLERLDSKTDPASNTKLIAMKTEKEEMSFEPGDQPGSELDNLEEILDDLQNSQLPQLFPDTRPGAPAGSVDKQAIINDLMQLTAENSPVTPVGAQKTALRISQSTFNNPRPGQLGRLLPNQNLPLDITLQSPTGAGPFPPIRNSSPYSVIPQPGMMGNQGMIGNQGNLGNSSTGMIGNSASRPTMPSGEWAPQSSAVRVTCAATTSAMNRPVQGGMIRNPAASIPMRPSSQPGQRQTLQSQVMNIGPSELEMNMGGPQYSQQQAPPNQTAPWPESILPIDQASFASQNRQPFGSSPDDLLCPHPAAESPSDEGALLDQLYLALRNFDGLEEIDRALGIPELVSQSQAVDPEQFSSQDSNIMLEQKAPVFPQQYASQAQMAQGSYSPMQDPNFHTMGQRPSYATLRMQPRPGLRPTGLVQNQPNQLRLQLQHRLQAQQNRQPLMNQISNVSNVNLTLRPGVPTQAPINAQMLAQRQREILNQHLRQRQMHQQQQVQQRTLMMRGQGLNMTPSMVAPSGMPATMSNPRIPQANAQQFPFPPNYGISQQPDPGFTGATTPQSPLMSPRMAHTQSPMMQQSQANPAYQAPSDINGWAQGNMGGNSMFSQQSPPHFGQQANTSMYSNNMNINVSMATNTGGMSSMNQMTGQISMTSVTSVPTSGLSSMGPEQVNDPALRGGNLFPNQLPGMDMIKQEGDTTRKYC
Chain of Nuclear receptor subfamily 5 group A member 2 (Homo sapiens) (O00482 whole entry, looked up): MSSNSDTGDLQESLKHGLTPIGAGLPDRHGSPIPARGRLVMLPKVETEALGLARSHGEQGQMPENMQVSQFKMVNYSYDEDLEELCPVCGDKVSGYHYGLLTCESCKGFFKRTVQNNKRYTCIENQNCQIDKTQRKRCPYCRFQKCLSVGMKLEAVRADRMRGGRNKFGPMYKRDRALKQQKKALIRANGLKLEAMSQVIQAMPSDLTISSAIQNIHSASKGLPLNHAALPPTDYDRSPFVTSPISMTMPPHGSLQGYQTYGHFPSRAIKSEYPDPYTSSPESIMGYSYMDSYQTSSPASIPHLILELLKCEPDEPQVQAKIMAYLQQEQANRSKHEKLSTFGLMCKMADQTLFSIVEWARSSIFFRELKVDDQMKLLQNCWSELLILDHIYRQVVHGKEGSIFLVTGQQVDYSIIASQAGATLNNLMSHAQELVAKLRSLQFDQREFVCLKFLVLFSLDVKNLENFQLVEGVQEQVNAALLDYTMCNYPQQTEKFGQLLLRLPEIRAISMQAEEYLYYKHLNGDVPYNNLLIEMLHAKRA
Chain of Steroidogenic factor 1 (Homo sapiens) (Q13285 whole entry, looked up, the tested form may be a part): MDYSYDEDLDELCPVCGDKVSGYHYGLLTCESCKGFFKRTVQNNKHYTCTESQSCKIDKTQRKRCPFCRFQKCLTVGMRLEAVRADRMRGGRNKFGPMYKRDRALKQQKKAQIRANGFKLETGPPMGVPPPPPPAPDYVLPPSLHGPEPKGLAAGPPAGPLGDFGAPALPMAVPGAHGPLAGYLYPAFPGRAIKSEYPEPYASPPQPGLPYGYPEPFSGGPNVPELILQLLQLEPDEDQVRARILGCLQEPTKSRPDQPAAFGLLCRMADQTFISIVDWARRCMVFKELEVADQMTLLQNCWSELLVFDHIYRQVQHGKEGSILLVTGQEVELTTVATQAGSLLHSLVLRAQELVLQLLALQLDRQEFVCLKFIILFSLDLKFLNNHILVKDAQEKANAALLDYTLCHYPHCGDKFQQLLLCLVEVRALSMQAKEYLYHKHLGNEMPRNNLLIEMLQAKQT

As to `Brc1ccc2ncnc(NCc3ccccc3)c2c1`, the inhibition was 30.5% (active) in assay [1]; 72.4% (active) in assay [2]; 59.9% (active) in assay [3]; 80.8% (active) in assay [4]; 21.7% in assay [5]; 54.5% (active) in assay [6].

Regarding `CC(=O)NC(c1cccc([N+](=O)[O-])c1)c1ccc2cccnc2c1O` (stereo not drawn), the inhibition is 85.6% (active) in assay [1]; 100% (active) in assay [2]; 91.2% (active) in assay [3]; 83.9% (active) in assay [4]; 0.91% in assay [5]; 31.1% in assay [6].

`CC(C)(C)C(=O)Nc1cc2nn(-c3ccccc3)nc2cc1Cl`: the inhibition in assay [1] was 48.3% (active); in assay [2], 19.3%; in assay [3] it was 43.6% (active); in assay [4], 50.1% (active); in assay [5] it was 88.2% (active); in assay [6], 90.3% (active).

As to `O=C(CCl)N(c1ccccc1)c1c[nH]c2ccccc12`, the inhibition in assay [1] is 62.4% (active); in assay [2], 55.8% (active); in assay [3] it was 38.5%; in assay [4], 18.8%; in assay [5] it was 21.6%; in assay [6] it was 17.9%.

With `N#CC(=C1C=CC(=NO)C(Cl)=C1)c1ccccc1`, the inhibition in assay [1] is 26%; in assay [2], 41.8% (active); in assay [3], 61.3% (active); in assay [4], 22.2%; in assay [5] it was -5.64%; in assay [6], 20.3%.

As to `Cc1nnsc1C(=O)NC1CCCc2c1cnn2-c1ccc(C(C)(C)C)cc1` (stereo not drawn), the inhibition in assay [1] was 29.2% (active); in assay [2], 50.7% (active); in assay [3] it was 63.2% (active); in assay [4], 50.6% (active); in assay [5] it was 13.8%; in assay [6], 31.2%.

Take `COc1ccc(-c2noc(CCCC(=O)NC3CCCC3)n2)cc1`: the inhibition in assay [1] is 15.1%; in assay [2], 59.7% (active); in assay [3], 60.5% (active); in assay [4] it was 34.5% (active); in assay [5] it was 48.8% (active); in assay [6], 53.7% (active).

As for `CCCCCc1c(CC)ncn1CCc1ccccc1OC`, the inhibition in assay [1] was -2.24%; in assay [2] it was 23.2%; in assay [3], 25.2%; in assay [4] it was 31.8% (active); in assay [5] it was 2.9%; in assay [6], 1.53%.

Consider `COc1cccc(C2=CC(=O)CC(C)(C)C2)n1`, for which the inhibition was 9.54% in assay [1]; 61.3% (active) in assay [2]; 58.1% (active) in assay [3]; 45.9% (active) in assay [4]; -6.05% in assay [5]; 32.9% in assay [6].

Turning to `Cc1ccc(-c2nc(NC(=O)c3nn(C)cc3[N+](=O)[O-])sc2C)cc1`, the inhibition in assay [1] is 18.9%; in assay [2], 21.2%; in assay [3], 32.2%; in assay [4] it was -0.37%; in assay [5] it was 35.3%; in assay [6], 50.5% (active).

In the case of `O=C(NCCOc1cccnc1)c1ccc(OC2CCN(Cc3ccccn3)CC2)cc1`, the inhibition in assay [1] is 90.8% (active); in assay [2], 105% (active); in assay [3], 97.6% (active); in assay [4] it was 87.7% (active); in assay [5] it was 15.9%; in assay [6], 56.5% (active).

In the case of `N#Cc1cccc(C=C(C(=O)c2ccccc2)c2ccccc2)c1`, the inhibition in assay [1] is 18.6%; in assay [2], 28.9%; in assay [3] it was 36.9%; in assay [4], 32.6% (active); in assay [5], 23%; in assay [6] it was 62.2% (active).

For `CN(C)CCC(=O)N1C/C(=C/c2ccccc2)C(=O)/C(=C\c2ccccc2)C1`, the inhibition is 61.4% (active) in assay [1]; 84% (active) in assay [2]; 86.6% (active) in assay [3]; 77.2% (active) in assay [4]; 86.8% (active) in assay [5]; 55.3% (active) in assay [6].

In the case of `O=C(CCCc1ccccc1)c1ccc2c(c1)OCCO2`, the inhibition in assay [1] is 62.5% (active); in assay [2] it was 7.99%; in assay [3] it was 55.9% (active); in assay [4], 26.2%; in assay [5], 54.7% (active); in assay [6], 73.9% (active).

For the compound `C=CC(=O)N1C/C(=C/c2ccccc2)C(=O)/C(=C\c2ccccc2)C1`, the inhibition in assay [1] is -2.93%; in assay [2], 71.8% (active); in assay [3] it was 77.5% (active); in assay [4], 62.2% (active); in assay [5], 88.6% (active); in assay [6] it was 65.3% (active).

On to `Cc1scc(C(=O)N/N=C/c2ccc([N+](=O)[O-])o2)c1C`, for which the inhibition is 42.8% (active) in assay [1]; 76.3% (active) in assay [2]; 73.5% (active) in assay [3]; 25.1% in assay [4]; 62.4% (active) in assay [5]; 68% (active) in assay [6].

`COc1ccc(C)cc1NS(=O)(=O)c1ccc(-c2cnc(C3CC3)o2)cc1`: the inhibition is 41.5% (active) in assay [1]; 41.9% (active) in assay [2]; 58% (active) in assay [3]; 54.5% (active) in assay [4]; 6.98% in assay [5]; 34.7% in assay [6].

For `CC1CCC/C=C/C(=O)c2c(O)cc(O)cc2CC(=O)O1` (stereo not drawn), the inhibition in assay [1] is 8.63%; in assay [2] it was 35.8%; in assay [3] it was 12.9%; in assay [4], 29.1%; in assay [5], 19.4%; in assay [6], 33.2%.

For the compound `Cc1cc(C)n2c(Nc3ccc4c(c3)OCCO4)c(-c3cc4ccccc4o3)nc2n1`, the inhibition was -27.7% in assay [1]; -26.8% in assay [2]; -6.96% in assay [3]; 0.38% in assay [4]; -60.9% in assay [5]; -12.5% in assay [6].

With `CCN(CC)CCC(=O)N1C/C(=C/c2ccccc2)C(=O)/C(=C\c2ccccc2)C1`, the inhibition in assay [1] is 57.8% (active); in assay [2], 84.4% (active); in assay [3] it was 86.8% (active); in assay [4] it was 76.2% (active); in assay [5] it was 84.8% (active); in assay [6], 23.6%.

Turning to `O=C(Nc1ccc(Cl)cc1)/C(=C/c1cccc(O)c1)c1nc2ccccc2s1`, the inhibition is 52% (active) in assay [1]; 78.1% (active) in assay [2]; 78.1% (active) in assay [3]; 71.2% (active) in assay [4]; 48.6% (active) in assay [5]; 80.7% (active) in assay [6].

As for `CC(C)(C)C(=O)/C(=C/c1cccc([N+](=O)[O-])c1)n1cncn1`, the inhibition in assay [1] was 87.2% (active); in assay [4], 83.7% (active).
